PubChem BioAssay (NCI)
This is part of a sample that, as a whole, favours compounds with a hit. Of some 83,000 tested, about 20% had one in any assay.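 Cells were grown in 96-well plates and exposed to the test compound at a single concentration for 48 hours; results are reported as percent growth, with values below 10 considered active.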 Unmarked numbers belong to inactive results. Calls of active or inactive are those of the source.

Columns and labels:
Experiment in all cases: NCI-60 one-dose screen, 48 h (100 = growth as untreated, 0 = no growth, -100 = all killed)
Details in all cases: 10 µM unless noted
SR leukemia = tested on: SR leukemia
RPMI-8226 leukemia = tested on: RPMI-8226 leukemia
OVCAR-8 ovarian = tested on: OVCAR-8 ovarian
OVCAR-5 ovarian = tested on: OVCAR-5 ovarian
OVCAR-4 ovarian = tested on: OVCAR-4 ovarian
SK-OV-3 ovarian = tested on: SK-OV-3 ovarian
IGROV1 ovarian = tested on: IGROV1 ovarian
OVCAR-3 ovarian = tested on: OVCAR-3 ovarian
HS 578T breast = tested on: HS 578T breast
NCI/ADR-RES ovarian = tested on: NCI/ADR-RES ovarian
T-47D breast = tested on: T-47D breast
BT-549 breast = tested on: BT-549 breast
MDA-MB-435 melanoma = tested on: MDA-MB-435 melanoma
SW-620 colon = tested on: SW-620 colon
MCF7 breast = tested on: MCF7 breast
HCT-116 colon = tested on: HCT-116 colon
HCC-2998 colon = tested on: HCC-2998 colon
KM12 colon = tested on: KM12 colon

Row | SMILES | growth (SR leukemia) | growth (RPMI-8226 leukemia) | growth (OVCAR-8 ovarian) [%] | growth (OVCAR-5 ovarian) [%] | growth (OVCAR-4 ovarian) [%] | growth (SK-OV-3 ovarian) [%] | growth (IGROV1 ovarian) | growth (OVCAR-3 ovarian) [%] | growth (HS 578T breast) [%] | growth (NCI/ADR-RES ovarian) [%] | growth (T-47D breast) | growth (BT-549 breast) [%] | growth (MDA-MB-435 melanoma) | growth (SW-620 colon) [%] | growth (MCF7 breast) | growth (HCT-116 colon) [%] | growth (HCC-2998 colon) [%] | growth (KM12 colon) [%]
1 | CNC(=O)c1cccc(Cn2nc(C)c(NC(=O)c3ccc(COc4ccc(C(F)(F)F)cc4C)cc3)c2C)n1 | 22% | 32.7% | 35.8 | 104 | 37.8 | 74 | 65.1% | 35.1 | 87.7 | 33.4 | 7.54% (active) | 22.1 | 43.2% | 81.8 | 21.7% | 24.4 | 61.7 | 65.4
2 | N#Cc1cc(-c2nc3ccccc3s2)c(=O)n(NS(=O)(=O)c2ccccc2)c1N | 108% | 103% | 106 | 102 | 107 | 90.3 | 98.7% | 114 | 101 | 105 | 94.5% | 98.2 | 102% | 100 | 105% | 109 | 116 | 103
3 | O=C(c1nnc(Nc2ccccc2Br)o1)c1c[nH]c2ccccc12 | 103% | 93.6% | 94.9 | 99.6 | 106 | 83 | 72.6% | 97.2 | 104 | 102 | 79.6% | 103 | 101% | 98.7 | 77.2% | 88.4 | 88.6 | 81.7
4 | COc1cccc2c1c1nc3cc(C)c(C)cc3nc1n2CCN(C)C | 3.48% (active) | -8.21% (active) | 26.4 | 28.7 | 35 | 39 | 5.59% (active) | 32.6 | 54.4 | 25.1 | 30.1% | 68.8 | 31.3% | 12.6 | 4.64% (active) | 14.4 | 44.6 | 29.2
5 | O=C(Nc1ncc(Cc2cc(Cl)ccc2Cl)s1)c1cccs1 | 22.9% | 57.2% | 74.4 | 73.9 | 80 | 72.1 | 59.3% | 65.2 | 74.3 | 34.7 | 44.8% | 74.6 | 4.2% (active) | 48.5 | 32.5% | 35.3 | 58.4 | 31.2
6 | NS(=O)(=O)c1ccc(Cn2c(SCC(=O)N/N=C/c3ccccc3O)nc3ccccc3c2=O)cc1 | 26.6% | 49.7% | 44.3 | 68.4 | 40.7 | 73 | 62.3% | 13.4 | 71.6 | 98.3 | 33.3% | 56.1 | 71.7% | 60.4 | 50% | 42.7 | 50.7 | 39.2
